Screening data (PubChem)
Rows were chosen to be rich in hits. Some 11% of all compounds tested hit in one or more screens of this group.
HttQ103 aggreg = mutant huntingtin aggregation inhibition. actives 1.1% (n = 220,000). PC12 HttQ103-GFP aggregates, Acumen cytometry, 40 h. Potency, µM (doses to about 46.1 µM), for the others: at the highest dose activity change, negative = inhibition, usual class: inhibitors; active = well fitted curve in the direction sought with a large enough effect; inconclusive = small, poorly fitted or top-dose-only effect, or another doubt; inactive = no such curve, though single readings can be large; an effect the other way counts as inactive or inconclusive; note: potency is the fitted concentration of half-maximal effect; % is set by controls: 0 for no effect and ±100 for the full control effect; nearly all actives have a fitted effect of over 60% in size
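Aggregates are detected as GFP objects 1–25 µm with signal 6 STDEV over background in lysates of induced PC12 cells. These carry Huntingtin exon 1 with 103 glutamines fused to GFP under an ecdysone promoter; compounds titrated.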
HPGD block = inhibitors of human 15-hydroxyprostaglandin dehydrogenase (HPGD). P15428. purified HPGD, NADH fluorescence kinetic, PGE2 substrate. Potency, µM, for the others: at the top dose activity change, negative = inhibition, most hits filed as inhibitors. actives 4.3% (n = 150,000). AID 894; note: potency is the fitted concentration of half-maximal effect; % is set by controls: 0 for no effect and ±100 for the full control effect
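20 nM HPGD preincubated 15 min at room temperature with compound in 50 mM Tris-HCl pH 8, 0.01% Tween 20. Started with 1 mM NAD+ and 30 uM prostaglandin E2; NADH fluorescence (360/450 nm) read 5 times over 30-s intervals, last minus first.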
HTT cytoprotect = protects HTT-Q103 PC12 cells, measured by ATP. PC12 HTT-Q103 induced, cytoprotection, ATP luminescence, 40 h. Potency, µM (series often up to 56.4 µM), without a hit: cytoprotection (ATP increase), hits mostly activators. actives 0.14% (n = 230,000). AID 1471; active = well fitted curve in the direction sought with a large enough effect; inconclusive = small, poorly fitted or top-dose-only effect, or another doubt; inactive = no such curve, though single readings can be large; an effect the other way counts as inactive or inconclusive; note: potency is the fitted concentration of half-maximal effect; % of control where 0% means no effect; nearly all actives have a fitted effect of over 45% in size
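Huntington model: PC12 line, ecdysone-inducible HTTQ103 exon1–GFP, tebufenozide 100 nM. Test articles in a dose series. Endpoint luminescence from cellular ATP.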
GoLoco inh red = blocks human Gai1 binding to RGS12 GoLoco peptide, red readout | P63096 | Gai1:RGS12 GoLoco peptide FP, rhodamine, 10 min | Potency, µM (series often up to 61.6 µM), for the others: at the top dose activity, negative = inhibition, most hits filed as inhibitors | actives 0.44% (n = 230,000) | AID 880; active = well fitted inhibition curve with a large enough effect, not every such curve was filed as active; inactive = no such curve, though single readings can be large or run the other way; note: potency is the fitted concentration of half-maximal effect; % is set by controls: 0 for no effect and ±100 for the full control effect; nearly all actives have a fitted effect of over 30% in size
Target sequence (P63096 whole entry, looked up): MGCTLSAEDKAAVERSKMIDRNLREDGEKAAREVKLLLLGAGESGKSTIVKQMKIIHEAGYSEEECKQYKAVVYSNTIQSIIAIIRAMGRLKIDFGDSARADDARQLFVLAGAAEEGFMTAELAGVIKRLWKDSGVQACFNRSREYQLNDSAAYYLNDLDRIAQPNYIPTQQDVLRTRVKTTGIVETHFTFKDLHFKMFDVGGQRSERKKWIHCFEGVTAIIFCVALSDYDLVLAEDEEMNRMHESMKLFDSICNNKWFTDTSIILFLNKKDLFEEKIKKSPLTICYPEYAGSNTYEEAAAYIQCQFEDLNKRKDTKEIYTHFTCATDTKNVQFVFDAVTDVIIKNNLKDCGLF
ALDH1A1 block = inhibitors of human aldehyde dehydrogenase 1A1 | P00352 | Purified ALDH1A1, NADH fluorescence, propionaldehyde substrate | Potency, µM (doses to about 75.3 µM), without a hit: at the top dose activity, negative = inhibition, hits mostly inhibitors | actives 7.3% (n = 220,000);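 note: potency is the fitted concentration of half-maximal effect; plate controls were no enzyme wells and a reference inhibitor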
PNC inhibitor = inhibitors of perinucleolar compartment assembly; PC3M PTB-GFP, PNC prevalence imaging, 16 h; hits give low values; activity change (PNC), negative = inhibition, % at 10 µM; actives 3.1% (n = 140,000);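 active = readout at or below -70, meaning at least 70% loss of cells showing the perinucleolar compartment, a nuclear body marking cancer cells; inconclusive = readout between -30 and a set limit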;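 note: plate controls were DMSO wells for no effect and camptothecin positive control wells for full effect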
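Read-out is percentage of cells bearing a perinucleolar compartment, from automated 20x imaging of fixed, Hoechst-stained PC3M PTB-GFP cells. Cells were seeded 4 h, then exposed 16 h to compound (23 nl of library stock) in duplicate plates.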
* hit, by the source's call; u = inconclusive; x = not tested or not shown; [ ] = another dose, or the depositor's remark. Unless noted, calls come from the whole dose curve; as a rule, active = well fitted inhibition curve with a large enough effect (not every such curve was filed as active); inconclusive = small, poorly fitted or top-dose-only effect, or another doubt; inactive = no such curve, though single readings can be large or run the other way.

SMILES | HttQ103 aggreg | HPGD block | HTT cytoprotect | GoLoco inh red | ALDH1A1 block | PNC inhibitor
CCOC(=O)C1=C(c2ccccc2)NC(N)=NC1c1ccc(OCc2ccc(Cl)cc2)c(OC)c1 (stereo not given) | 13.4%[9.22 µM] | x | -9.9%[10 µM] | 12.8% | x | x
CN(C)S(=O)(=O)c1ccc(NC(=S)NC(=O)c2cccs2)cc1 | 15.8% | x | -101.0% | 7.8% | u | x
Cc1ccc(S(=O)(=O)N2CCN(C(=O)CN3CCc4ccccc4C3)CC2)cc1 | -19.0% | -6.3% | -11.0% | -8.9% | 14.1µM* | 37.8
CN(C)Cc1ccccc1-c1nc(NC2CC2)c2ccccc2n1 | x | x | 0.1% | 5.0% | 20.2% | x
CCN1CCN(c2nc3ccccn3c(=O)c2/C=C(\C#N)S(=O)(=O)c2ccccc2)CC1 | -8.9%[9.22 µM] | x | -12.9%[10 µM] | 30.3% | x | x
COc1cccc(NC(=O)C2C3CCC4C(CCC32)C4(Cl)Cl)c1 (stereo not given) | 3.8% | -9.5% | -17.6%[10 µM] | 10.4% | 7.94µM* | u
Cc1ccc(NC(=O)CCSCCC(=O)Nc2ccc(C)c(C)c2)cc1C | -25.5% | -23.9% | -6.9% | 33.8% | 17.8µM* | 46.3
CCOC(=O)CSC1=NC(=O)/C(=C\c2ccc(Cl)cc2)S1 | 10.7% | 2.24µM* | -13.1% | 75.1% | 20µM* | -19.3
O=C(N/C(=C\c1ccc([N+](=O)[O-])cc1)C(=O)N1CCCCC1)c1ccccc1 | -36.6% | x | -23.9% | -1.5% | 2.0% | x
O=[N+]([O-])c1ccccc1S(=O)(=O)NCc1ccco1 | 2.4% | x | -21.2% | 3.4% | -0.2% | x
c1ccc2sc(SCN(C3CCCCC3)C3CCCCC3)nc2c1 | x | -11.9% | 0.6%[10 µM] | -4.3%[14.2 µM] | -19.0%[13.5 µM] | x
Cc1ccc(N=Cc2ccc(N(C)C)cc2)cc1C | -5.7% | x | -31.6% | -2.1% | 0.562µM* | x
Oc1ccc(Br)cc1-c1cc(-c2ccccc2)n[nH]1 | -4.2% | 25.1µM* | 2.4%[10 µM] | 6.3% | 3.5% | 41.5
O=C(CCCCCC(=O)N(CCO)CCO)N(CCO)CCO | 11.3% | -3.4% | 8.9% | -1.9% | 7.3% | u
CC(=O)N1CCc2cc(NS(=O)(=O)c3cccs3)ccc21 | -28.7% | 25.1µM* | 17.0%[10 µM] | 2.7% | -5.4% | -20.8
C=CCn1c(=O)/c(=C/c2ccc(O)cc2)s/c1=C(/C#N)c1nnc2n1CCCCC2 | -0.3% | -11.0% | -1.2%[0.074 µM] | 63.3% | u | -14.1
CC1(C)Cc2c(C#N)c(OCC(=O)c3ccccc3)nc(-c3ccoc3)c2CO1 | 11.6% | u | -5.5% | 11.5% | 0.282µM* | -22.1
Cc1cc(C)c(S(=O)(=O)Nc2ccc(O)cc2)cc1C | 23.4% | -3.9% | -4.0% | 4.0% | 14.1µM* | 13.4
C[n+]1cccc(C(=O)NCC2CCCO2)c1 (stereo not given) | -6.0% | -9.2% | -0.7%[10 µM] | 1.78µM* | 7.2% | -18.8
Cc1ccc(NC(=O)CSCC(=O)NCCc2ccccn2)c(C)c1 | 14.0% | x | -14.0% | 1.1% | u | x
COc1ccccc1C1CC(=O)Nc2cc3c(cc21)OCCO3 (stereo not given) | 19.5% | 31.6µM* | -46.4%[10 µM] | 8.1% | u | -100.7*
Cc1ccc(NC(=O)Cn2cccc2)cc1C | -5.1% | u | 3.4% | 12.5% | -16.6% | 52.0
CC(C)CCn1c(SCCc2ccccc2)nc2c1c(=O)[nH]c(=O)n2C | 1.2% | u | -21.0% | 6.2% | 6.31µM* | 34.0
COc1ccccc1/C=N/N1C(=O)C(CC(=O)Nc2ccc([N+](=O)[O-])cc2OC)SC1=Nc1cccc(C)c1C (stereo not given) | -8.8% | x | -81.3% | 12.8% | 0.6% | x
CCNc1ncc2nc(-c3ccccc3)c(=O)n(CCc3ccccc3)c2n1 | x | u | -11.8% | 5.7% | u | x
